# Test results reported in PubChem BioAssay AID743381 (National Center for Advancing Translational Sciences (NCATS), 2014).
# Inconclusive results are not listed. Values without a mark were called inactive. The source made the active and inactive calls. Calls come from the whole dose curve; as a rule, active = well fitted inhibition curve with a large enough effect; inconclusive = small, poorly fitted or top-dose-only effect; inactive = flat fitted curve, though single readings scatter.
# Target: Phosphatidylinositol 5-phosphate 4-kinase type-2 alpha (Homo sapiens) (UniProt P48426)
# Sequence (P48426 whole entry, looked up): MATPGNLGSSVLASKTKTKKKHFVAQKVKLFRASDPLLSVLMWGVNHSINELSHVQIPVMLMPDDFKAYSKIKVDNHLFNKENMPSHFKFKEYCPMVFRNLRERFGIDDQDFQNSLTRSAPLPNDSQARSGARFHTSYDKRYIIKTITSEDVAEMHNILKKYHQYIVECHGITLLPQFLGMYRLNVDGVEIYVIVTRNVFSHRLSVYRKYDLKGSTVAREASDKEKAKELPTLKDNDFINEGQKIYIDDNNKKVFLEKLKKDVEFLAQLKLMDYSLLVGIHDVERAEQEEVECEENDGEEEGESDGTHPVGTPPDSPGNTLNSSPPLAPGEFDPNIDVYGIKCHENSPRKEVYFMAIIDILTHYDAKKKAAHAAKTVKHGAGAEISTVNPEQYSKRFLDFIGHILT
# Assay: qHTS for Inhibitors of PI5P4K: PI5P4K-alpha Confirmatory Assay for Probe SAR
# Conditions: Purified PI5P4Kalpha, ADP-Glo luminescence, 60 min; series mostly up to 76.9 µM; activity change, negative = inhibition: at the top concentration
# Description: In addition to finding PI5P, we discovered the type II phosphatidylinositol 5-phosphate 4-kinase (PI5P4K) family (alpha, beta, gamma isoforms) that catalyze the conversion of PI5P to PI(4,5)P2. Alternatively, PI(4,5)P2 can also be synthesized through phosphatidylinositol-4-phosphate (PI4P) by the type I phosphatidylinositol 4-phosphate 5-kinases (PI4P5K). These PI5P4K enzymes therefore represent one way by which cells can regulate endogenous PI5P levels and play important roles in insulin signaling and in stress responses. […] A qHTS PI5P4Kalpha ADP-Glo assay was developed to identify specific modulators of human PI5P4K, phosphatidylinositol-5-phosphate 4-kinase (Type II PIPK). This assay was screened against the MLSMR containing ~400,000 small molecules (PubChem AID 652105). The same assay was used to validate subsequent Medicinal Chemistry efforts on the active compounds and its analogs. Inhibition of the enzyme activity (signal decrease) is the desired outcome for this assay. Davis et al., PLoS One. 2013; 8(1):e54127. NIH Chemical Genomics Center [NCGC] NIH Molecular Libraries Probe Centers Network [MLPCN] MLPCN Grant: MH096575 Assay Submitter (PI): Atsuo Sasaki, Beth Israel Deaconess Medical Center
# Two microliter of PI5P4Kalpha/substrate buffer (columns 1-2, 5-48) was dispensed into Greiner white solid bottom 1536-well assay plates; column 3 received only PI5P4Kalpha buffer as no substrate control; column 4 receives only substrate buffer as no PI5P4Kalpha controls. Final assay buffer consists of 0.038 M HEPES pH 7.4, 0.28 mM EGTA, 0.1 % CHAPS, and 5% DMSO (final concentration). Compounds were then transferred via Kalypsys pin tool equipped with 1536-pin array. Following addition of compound, 1 uL of ATP (5 uM final concentration) was added to initiate the reaction. ATP was diluted in an assay buffer consisting of 0.02 M HEPES pH 7.4, 60 mM MgCl2, 15 uM ATP, and 0.1% CHAPS. The plates were then incubated at room temperature for 60 minutes. ADP-Glo reagent 1 was added and plates incubated for 45 minutes. ADP-Glo reagent 2 was added and the plates were incubated for 30 minutes. The plates were transferred to a ViewLux high-throughput CCD imager (PerkinElmer) wherein single end-point measurements of luminescence were acquired using a clear filter.
SMILES,Potency,"activity change, negative = inhibition"
O=C1Nc2ccccc2/C1=C\c1ccc(O)c(F)c1,2180 nM (active),–
COc1cc(/C=C2/C(=O)Nc3ccccc32)cc(OC)c1O,30700 nM (active),–
O=C1Nc2cccc(Cl)c2/C1=C\c1cc(Cl)c(O)c(Cl)c1,3070 nM (active),–
COc1cc(/C=C2\C(=O)Nc3ccccc32)ccc1O,19400 nM (active),–
O=C1Nc2ccccc2/C1=C\c1ccc([N+](=O)[O-])cc1,2740 nM (active),–
O=C1Nc2ccccc2/C1=C\c1cc(F)c(O)c(F)c1,487 nM (active),–
O=C1Nc2ccccc2/C1=C\c1ccc(O)cc1,24400 nM (active),–
Cc1cccc2c1NC(=O)/C2=C/c1cc(Cl)c(O)c(Cl)c1,547 nM (active),–
O=C1Nc2ccccc2C12CC2c1cc(Cl)c(O)c(Cl)c1 (centres undefined),10900 nM (active),–
O=C1Nc2ccccc2/C1=C/c1cc(Cl)c(O)c(Cl)c1,867 nM (active),–
COc1ccc(/C=C2/C(=O)Nc3ccccc32)cc1O,772 nM (active),–
O=C1Nc2ccccc2/C1=C/c1cccc(C(=O)O)c1,10900 nM (active),–
O=C1Nc2ccccc2/C1=C\c1cc(Br)c(O)c(Br)c1,1220 nM (active),–
O=C1Nc2ccccc2/C1=C/c1ccc[nH]1,–,11%
